ERK AVP block: qHTS Assay for Inhibitors of the ERK Signaling Pathway using a Homogeneous Screening Assay | HEK293-V1b, vasopressin-stimulated pERK AlphaScreen | actives 0.99% (n = 72,000) | Potency, µM (series often up to 57.5 µM), inactives show at the top dose activity, negative = inhibition, actives largely listed as inhibitors; note: % is set by controls: 0 for no effect and ±100 for the full control effect; nearly all actives have a fitted effect of over 55% in size
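qHTS, compounds titrated on V1b-expressing HEK293 cells. Preincubation 30 min at 37C, vasopressin 25 nM for 5 min, lysis 10 min, bead incubation 5 hr at room temperature.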
Peg3 imprint: qHTS Assay for Compounds that Induce Erasure of Genomic Imprints; mouse ES Peg3-LacZ reporter, beta-gal luminescence, 40 h; Potency, µM (series often up to 60.7 µM), inactives show at the top dose activity change, positive = activation, usual class: activators; actives 0.02% (n = 110,000)
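Each well holds 300 Peg3LacZ-Neo (maternal) female ES cells incubated 40 h at 37C, 5% CO2. LacZ is measured by BetaGlo luminescence, with AC50 and maximum efficacy derived from dose-response curves.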
CRE-bla Fsk: Cell signaling CRE-BLA (Fsk stim). CHO CRE-bla reporter (cAMP response element driving beta-lactamase), forskolin EC10, beta-lactamase ratio. Potency, µM (titrated, usually from 38.2 µM), for the others: top-dose activity change, negative = inhibition, actives largely listed as activators. actives 2.5% (n = 71,000). AID 662, 2007; active = well fitted activation curve with a large enough effect in the signal ratio, with a control signal flat, not every such curve was filed as active; inconclusive = small, poorly fitted or top-dose-only effect, or effect the other way, or a change in a side signal; the % refers to the signal ratio; note: % of control where 0% means no effect
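Using CellSensor CRE-bla CHO cells in Opti-MEM with 0.5% dialyzed FBS, compounds were titrated with EC10 NKH 477 for 3 h at 37 °C. CCF4 ratio (460/530 nm) gave %Activity; AC50 derived.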
IkB sig inh: IkB Signaling; AID 445, 2006; actives 0.04% (n = 110,000); ABC-DLBCL IkBa-CBG/CBR dual luciferase ratio, 4 h; response scale: scaled: untreated 0%, proteasome inhibitor 100%; Potency, µM (titrated, usually from 57.1 µM), without a hit: at the top dose IkBa stabilization activation; active = well fitted curve in the direction sought with a large enough effect in the signal ratio, not every such curve was filed as active; inconclusive = small, poorly fitted or top-dose-only effect, or a change in a side signal; the % refers to the signal ratio;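 note: the direction sought is a rising ratio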
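Luminescence ratio of IκBα-fused green versus native red beetle luciferase in OCI-Ly3 cells, 4 h post-doxycycline with compound; red signal alone, scaled from basal (0%) to zero light (-100%), flagged nonspecific or cytotoxic effects.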
Numbers without * were called inactive; ! = not confirmed by another sample; [ ] = dose if it differs, or a comment. This is one part of a sample in which hits are shown more often than they occur. Unless noted, calls come from the whole dose curve; as a rule, active = well fitted curve in the direction sought with a large enough effect; inconclusive = small, poorly fitted or top-dose-only effect, or another doubt; inactive = no such curve, though single readings can be large; an effect the other way counts as inactive or inconclusive. Potency is the fitted concentration of half-maximal effect.

Results for N#CCCn1c(=O)c(-c2cc(F)cc(F)c2)nc2cnc(Oc3cccc(Cl)c3)nc21 ?
ERK AVP block: inconclusive; CRE-bla Fsk: 10µM*; IkB sig inh: 1.9%[11.4 µM]

How did CCNc1nc(NCC)n2c(SCc3ccc(F)cc3)nnc2n1 do in these assays?
ERK AVP block: -14.0%; Peg3 imprint: -16.0%; CRE-bla Fsk: inconclusive; IkB sig inh: -2.9%

How did CCCCOn1c(C)c(C(=O)OCC)c2c3nonc3ccc21 do in these assays?
ERK AVP block: 22.0%; Peg3 imprint: -16.0%; CRE-bla Fsk: 10µM*; IkB sig inh: -0.8%

What do the screens show for `NC(CSS(=O)(=O)O)=N[C@@H]1C[C@H]2CC[C@@H]1C2`?
ERK AVP block: -1.3%[11.5 µM]; Peg3 imprint: -0.9%[10.9 µM]; CRE-bla Fsk: 1.8%[7.6 µM]; IkB sig inh: 2.0%[11.4 µM]

How did CC(C)CCn1c(SCc2ccc(Cl)cc2)nc2c1c(=O)[nH]c(=O)n2C do in these assays?
ERK AVP block: inconclusive; Peg3 imprint: -3.5%; CRE-bla Fsk: 2.51µM*; IkB sig inh: 1.3%

What do the screens show for `c1cncc(CNc2cc(-c3ccc4c(c3)OCO4)ncn2)c1`?
ERK AVP block: -7.1%; Peg3 imprint: -29.5%; CRE-bla Fsk: inconclusive; IkB sig inh: -3.8%[11.4 µM]

What do the screens show for `NC(=O)/N=N/C(N)=O`?
ERK AVP block: -6.9%; Peg3 imprint: -25.2%; CRE-bla Fsk: 1.26µM*; IkB sig inh: 0.1%

How did CC/C=C\CC[C@H](O)C1=CCCCC1=O do in these assays?
ERK AVP block: -1.0%[11.5 µM]

How did CCCCn1c(SCc2ccc(Cl)cc2)nc2c1c(=O)[nH]c(=O)n2C do in these assays?
ERK AVP block: 8.0%; Peg3 imprint: -15.1%; CRE-bla Fsk: inconclusive; IkB sig inh: 3.1%

How did CO[C@H]1COC(=O)[C@@H](C)COC(=O)[C@@H](COCc2ccccc2)NC(=O)C/C=C\[C@H]1C do in these assays?
ERK AVP block: 10.3%[11.5 µM]

What do the screens show for `CO/N=C(\C)CCN1CCCc2nc(C)c(C)cc21`?
ERK AVP block: 37.4%[11.5 µM]

What do the screens show for `Cc1ccccc1-c1ccc2ncnc(NCCN3CCOCC3)c2c1`?
ERK AVP block: 25.1µM*; Peg3 imprint: -20.4%; CRE-bla Fsk: inconclusive; IkB sig inh: 2.0%[11.4 µM]

How did CC(=O)c1ccccc1[N+](=O)[O-] do in these assays?
ERK AVP block: 12.8%; Peg3 imprint: 3.4%; CRE-bla Fsk: -9.5%; IkB sig inh: 0.2%

What do the screens show for `CC(C)(C)N1C(=O)[C@H]2[C@@H]3[C@H](O)C=CC(=O)[C@H]3CC[C@H]2C1=O`?
ERK AVP block: -2.7%[11.5 µM]

How did CCCOc1ccc2ccccc2c1/C=N/n1cnnc1 do in these assays?
ERK AVP block: -26.8%; Peg3 imprint: -0.3%; CRE-bla Fsk: 1µM*; IkB sig inh: -1.2%

What do the screens show for `COc1ccccc1-c1nnc2n1N=C(C)CS2`?
ERK AVP block: -6.0%; Peg3 imprint: -3.5%; CRE-bla Fsk: 2.1%; IkB sig inh: 5.8%

What do the screens show for `O=C(CN1CCN(c2nc(-c3ccc(Cl)cc3)cs2)CC1)NCc1ccco1`?
ERK AVP block: 31.6µM*; Peg3 imprint: -11.5%; CRE-bla Fsk: -20.9%; IkB sig inh: inconclusive

What do the screens show for `COCCn1c(=O)c(C)nc2cnc(Nc3cccc(OC)c3)nc21`?
ERK AVP block: -23.1%; Peg3 imprint: inconclusive; CRE-bla Fsk: 12.6µM*; IkB sig inh: 2.4%[11.4 µM]

What do the screens show for `Cc1cc2nnc(SC3CCOC3=O)n2c2ccccc12` (stereo not drawn)?
ERK AVP block: 15.8µM*; Peg3 imprint: 5.0%; CRE-bla Fsk: inconclusive; IkB sig inh: -0.4%

What do the screens show for `COc1ncc2nc(-c3cn(C)c4ccccc34)c(=O)n(C[C@H]3CCCO3)c2n1`?
ERK AVP block: -29.9%; Peg3 imprint: inconclusive; CRE-bla Fsk: 1.58µM*; IkB sig inh: -0.1%[11.4 µM]

What do the screens show for `CC(=O)OCC1OC(C#CC2=CCCCC2)C=CC1OC(C)=O` (stereo not drawn)?
ERK AVP block: 24.6%[11.5 µM]

What do the screens show for `COc1cccc(Nc2ncc3nc(C)c(=O)n(C4CC4)c3n2)c1`?
ERK AVP block: 0.0%; Peg3 imprint: -4.4%; CRE-bla Fsk: 5.01µM*; IkB sig inh: -4.6%[11.4 µM]

Results for CCS(=O)(=O)c1ncc(Cl)c(C(=O)N2CCN(c3cccc(Cl)c3)CC2)n1 ?
Peg3 imprint: -37.5%[10.9 µM]; IkB sig inh: inconclusive

How did COc1ccc(OC)c(C2/C(=C(\O)c3c(C)nc4ccccn34)C(=O)C(=O)N2CCCN(C)C)c1 (stereo not drawn) do in these assays?
ERK AVP block: -2.6%; Peg3 imprint: 6.7%; CRE-bla Fsk: 3.98µM*; IkB sig inh: -2.0%

How did COCCn1c(=O)c(-c2ccc(OC)cc2)nc2cnc(Nc3cccc(OC)c3)nc21 do in these assays?
ERK AVP block: 6.7%; CRE-bla Fsk: inconclusive; IkB sig inh: 1.7%[11.4 µM]

What do the screens show for `O=c1c(-c2cc(F)cc(F)c2)nc2cnc(Nc3ccccc3)nc2n1C[C@H]1CCCO1`?
ERK AVP block: 2.2%; Peg3 imprint: -0.8%; CRE-bla Fsk: inconclusive; IkB sig inh: -2.1%[11.4 µM]

Results for O=c1oc(-c2ccco2)nc2ccccc12 ?
ERK AVP block: 9.2%; Peg3 imprint: -55.9%; CRE-bla Fsk: inconclusive; IkB sig inh: inconclusive

Results for Cc1cc(=O)oc2cc(O)ccc12 ?
ERK AVP block: -19.3%[25.7 µM]; Peg3 imprint: -11.8%[16.8 µM]; CRE-bla Fsk: 4.7%[17.1 µM]; IkB sig inh: 0.6%[25.6 µM]

What do the screens show for `Cc1noc(NS(=O)(=O)c2ccc(N3Cc4ccccc4C3=O)cc2)c1C`?
ERK AVP block: -4.8%; Peg3 imprint: -34.1%; CRE-bla Fsk: 12.6µM*; IkB sig inh: -0.6%

Results for CC(=O)NCCn1c(SCc2ccccc2F)nc2ccccc2c1=O ?
ERK AVP block: -25.3%; Peg3 imprint: -12.1%; CRE-bla Fsk: inconclusive; IkB sig inh: -2.1%

What do the screens show for `N#Cc1c2n(c3c(=O)n(Cc4ccc(Cl)cc4)cnc13)CCCC2`?
ERK AVP block: -15.3%; Peg3 imprint: -2.0%; CRE-bla Fsk: 10µM*; IkB sig inh: -1.0%

What do the screens show for `CC(C)Cn1c(N)c(C(=O)CSc2ccc3c(c2)OCCO3)c(=O)n(C)c1=O`?
ERK AVP block: 2µM*; Peg3 imprint: 3.1%; CRE-bla Fsk: inconclusive; IkB sig inh: inconclusive

How did COc1ccc2c(c1OC)C(Cc1ccccc1)N1CCc3cc4c(cc3C1=C2)OCO4 (stereo not drawn) do in these assays?
ERK AVP block: 6.31µM*; Peg3 imprint: -27.6%

Results for COc1ccc(S(=O)(=O)c2ccc(OC)c(OC)c2)cc1OC ?
ERK AVP block: 15.8µM*; Peg3 imprint: 1.6%; CRE-bla Fsk: 10µM*; IkB sig inh: -0.7%

Compound activity from PubChem BioAssay.
